Laboratory results published in PubChem BioAssay AID504339 (National Center for Advancing Translational Sciences (NCATS), 2011).
Hit rate of the full screen: of about 390,000 compounds, about 17,000 (4.4%) were called active. Entries that show only a call come without a potency. Another 8% or so got no clear call; they are omitted. Calls come from the whole dose curve; as a rule, active = well fitted inhibition curve with a large enough effect; inconclusive = small, poorly fitted or top-dose-only effect; inactive = no such curve, though single readings can be large or run the other way. The sample as a whole holds a higher share of actives than the screen did.
Note: nearly all actives have a fitted effect of over 50% in size.
Potency is the fitted concentration of half-maximal effect.

The compounds below were run against Lysine-specific demethylase 4A (Homo sapiens) (UniProt O75164) (assay: qHTS Assay for Inhibitors of JMJD2A-Tudor Domain). Conditions: AlphaScreen JMJD2A-Tudor / H3K4me3 peptide binding; series mostly up to 114 µM.
Lysine-specific demethylase 4A (Homo sapiens), sequence (O75164 whole entry, looked up, the tested form may be a part): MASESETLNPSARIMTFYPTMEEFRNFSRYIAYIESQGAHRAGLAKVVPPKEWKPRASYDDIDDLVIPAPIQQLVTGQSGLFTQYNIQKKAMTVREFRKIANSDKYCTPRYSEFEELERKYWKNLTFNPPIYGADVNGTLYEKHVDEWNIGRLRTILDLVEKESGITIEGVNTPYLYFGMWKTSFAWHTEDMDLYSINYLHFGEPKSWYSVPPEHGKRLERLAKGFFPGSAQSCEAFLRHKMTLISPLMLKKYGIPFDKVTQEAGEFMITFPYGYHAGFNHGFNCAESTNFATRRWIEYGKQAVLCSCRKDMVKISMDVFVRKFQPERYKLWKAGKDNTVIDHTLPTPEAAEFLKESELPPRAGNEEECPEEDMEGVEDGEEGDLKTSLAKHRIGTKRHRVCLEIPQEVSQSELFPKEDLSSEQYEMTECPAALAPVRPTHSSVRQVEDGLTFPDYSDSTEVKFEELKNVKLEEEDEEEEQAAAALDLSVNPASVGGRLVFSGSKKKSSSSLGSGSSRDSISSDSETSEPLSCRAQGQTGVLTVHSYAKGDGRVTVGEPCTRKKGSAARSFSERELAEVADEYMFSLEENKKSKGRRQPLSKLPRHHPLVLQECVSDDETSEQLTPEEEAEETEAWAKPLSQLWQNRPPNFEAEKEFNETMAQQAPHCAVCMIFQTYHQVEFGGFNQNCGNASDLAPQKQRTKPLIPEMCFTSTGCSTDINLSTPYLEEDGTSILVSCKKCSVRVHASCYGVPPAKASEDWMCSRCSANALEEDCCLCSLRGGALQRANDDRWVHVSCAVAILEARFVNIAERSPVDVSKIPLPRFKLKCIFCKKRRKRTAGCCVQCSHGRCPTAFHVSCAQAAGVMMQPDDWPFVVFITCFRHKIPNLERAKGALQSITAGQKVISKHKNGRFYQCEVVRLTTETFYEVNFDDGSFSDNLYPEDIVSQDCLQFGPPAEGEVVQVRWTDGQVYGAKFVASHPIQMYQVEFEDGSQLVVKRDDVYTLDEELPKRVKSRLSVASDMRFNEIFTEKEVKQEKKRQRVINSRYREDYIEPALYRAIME
For `Nc1ccc(S(=O)(=O)NC(=O)c2ccccc2)cc1`, the Potency was “inactive”. `N#Cc1ccccc1-n1c(N)c(C(=O)N2CCCC2)sc1=S` was tested, and the Potency was 56.2 µM (active). In the case of `COc1cc(N2CCCC2)c(OC)cc1/C=C(/C#N)c1cccc(Br)c1`, the Potency is reported as 17.8 µM (active). In the case of `COc1cccc(/C=N/Nc2ccc(S(=O)(=O)Nc3ccccc3C(=O)O)cc2[N+](=O)[O-])c1O`, the Potency is reported as 44.7 µM (active). For `CCOc1cccc(/C(O)=C2/C(=O)C(=O)N(CCOC)C2c2ccncc2)c1` (centres undefined), the Potency was “inactive”. For `O=C(O)c1n[nH]nc1-c1ccccc1`, the Potency was 4.47 µM (active). For `O=S(=O)(c1ccccc1)c1nc(-c2ccccc2F)oc1NCc1cccnc1`, the Potency was “inactive”. With `Cc1coc2c(O)cc3c(c12)OC1(N2CCCCC2)C(=O)NCCCC31` (centres undefined) the Potency was 20 µM (active). For `Cc1nn2c(=O)cc(COC(=O)CNC(=O)c3ccc(F)cc3)nc2s1`, the Potency was “inactive”. `CC(=O)Nc1cc(C(=O)NCc2ccc(F)cc2)ccc1Sc1ccc(F)cc1` was tested, and the Potency was “inactive”. `Cc1cc(C)c2c(-c3ccc(F)cc3)c(C#N)c(=O)n(C)c2n1` was tested, and the Potency was “inactive”. With `O=C(CSc1ncc(-c2ccccc2)[nH]1)Nc1ccc(F)cc1F` the Potency was “inactive”. `O=C(O)C1CC=CC2CCN(C3CCCCC3)C(=O)C21` (centres undefined) was tested, and the Potency was “inactive”. `O=C(NCC12CC3CC(CC(C3)C1)C2)c1cc2nc(-c3ccccc3)cc(C(F)(F)F)n2n1` was tested, and the Potency was “inactive”. `COc1cccc(NC(=O)Cn2c(=O)cc(C)c3c(C)nn(-c4cccc(F)c4)c32)c1` was tested, and the Potency was “inactive”. For `Cc1ccccc1CNC(=O)c1ccc(NC(=O)N2CCCCc3ccccc32)cc1`, the Potency was “inactive”. With `COc1cc(NS(=O)(=O)c2ccc3ccccc3c2)c2ncccc2c1` the Potency was “inactive”. For `C=CC1=C(C(=O)O)N2C(=O)[C@@H](NC(=O)/C(=N\OCC(=O)O)c3csc(N)n3)[C@H]2SC1`, the Potency was 20 µM (active). With `CCOC(=O)C1CCN(Cc2ccc(-c3ccccc3)cc2)CC1` the Potency was 17.8 µM (active). In the case of `CCOc1ccc(/C(O)=C2/C(=O)C(=O)N(Cc3cccnc3)C2c2ccc(N(C)C)cc2)c(C)c1` (centres undefined), the Potency is reported as 56.2 µM (active). With `CCOC(=O)c1c(NC(=O)c2cc(CC)on2)sc(C(C)=O)c1C` the Potency was “inactive”. With `COC(=O)C(C)Oc1ccc2c(c1)O/C(=C\c1cccc(Br)c1)C2=O` (centres undefined) the Potency was “inactive”. For `CCCn1c2ccccc2c2cnn(CC(=O)N(C)c3ccccc3CC)c(=O)c21`, the Potency was “inactive”. For `CN(C)Cc1c(C#N)c2ccccc2n1C`, the Potency was “inactive”. In the case of `CCCC(=O)Nc1cc(C(=O)NCc2ccc(OC)cc2)ccc1S(=O)(=O)c1ccc(Cl)cc1`, the Potency is reported as “inactive”. In the case of `O=[N+]([O-])c1ccc(S(=O)(=O)N2CCN(c3nc(-c4ccccc4)nc4ccccc34)CC2)cc1`, the Potency is reported as “inactive”. `Cc1[nH]c2ccc(C(=O)N3CCN(C)CC3)cc2c1C` was tested, and the Potency was 50.1 µM (active). In the case of `COC(=O)c1ccccc1NC(=O)c1ccc(C#N)cc1`, the Potency is reported as “inactive”. `COc1ccc(NC(=O)c2ccc3nc(CCc4ccccc4)oc3c2)c(OC)c1` was tested, and the Potency was “inactive”. In the case of `COc1ccc(CC(=O)N[C@@H](CCSC)c2nc3ccccc3[nH]2)cc1`, the Potency is reported as “inactive”. For `CC(C)OCC(O)CN1CCN(C(c2ccccc2)c2ccccc2)CC1` (centres undefined), the Potency was “inactive”. For `CCOC(=O)c1c(NC(=O)c2ccc(S(=O)(=O)N3CCCC(C)C3)cc2)sc2c1CCN(C(C)C)C2` (centres undefined), the Potency was “inactive”. With `COC(=O)c1ccc(Cn2c(SCC(=O)N(C)c3ccccc3)nc3ccccc32)cc1` the Potency was “inactive”. `CCOc1cccc(-c2nn3c(-c4ccccn4)nnc3s2)c1` was tested, and the Potency was 79.4 µM (active). With `COc1ccccc1Nc1cc(C(=O)NCCCN(C)C2CCCCC2)c2ccccc2n1` the Potency was “inactive”. In the case of `CC(C)(C)c1ccc(C(=O)NCC(c2ccc(Cl)cc2)N2CCOCC2)cc1` (centres undefined), the Potency is reported as “inactive”. For `CC(=O)N1CCN(CC(=O)Nc2ccc(C)c(F)c2)CC1`, the Potency was 17.8 µM (active). With `O=C(CCC(=O)NNc1nc2ccccc2c2nc(-c3ccccc3)nn12)NCCCN1CCCC1=O` the Potency was “inactive”. `Cn1c(=O)n(C)c2cc(C(=O)Nc3ccc(Br)cc3)ccc21` was tested, and the Potency was “inactive”. In the case of `CCCC12CN3CC(C)(CN(C1)C3c1ccccc1Cl)C2=O` (centres undefined), the Potency is reported as “inactive”. In the case of `NS(=O)(=O)c1ccc2nc(NC(=O)COc3ccccc3)sc2c1`, the Potency is reported as “inactive”. In the case of `N#Cc1cc([N+](=O)[O-])ccc1Oc1cccc(/C=N/NC(=O)c2ccc(Cl)cc2)c1`, the Potency is reported as “inactive”. In the case of `CCOc1cc(C2C(C(=O)OC(C)C)=C(C)NC3=C2C(=O)CCC3)cc([N+](=O)[O-])c1O` (centres undefined), the Potency is reported as “inactive”. In the case of `O=C(N/N=C/c1cccc(OC(=O)c2ccc([N+](=O)[O-])cc2)c1)c1cccnc1`, the Potency is reported as “inactive”. In the case of `CNc1nc(Nc2ccc(C)c(Cl)c2)nc(N)c1[N+](=O)[O-]`, the Potency is reported as “inactive”. For `O=C(NNC(=O)c1ccc(Cl)nc1)c1ccc(Br)cc1`, the Potency was “inactive”. With `Cc1ccccc1N/N=C/c1ccc(N2CCOCC2)cc1` the Potency was 50.1 µM (active). `O=C(Nc1ccccc1Cl)N1CCC(CN2CCCCC2)CC1` was tested, and the Potency was “inactive”. `CCOc1cc(C(=O)O)ccc1OCCOc1ccccc1` was tested, and the Potency was “inactive”. For `Cc1ccc2cccc(NC(=O)c3ccc(OC(C)C)cc3)c2n1`, the Potency was “inactive”. In the case of `CC1=C(C(=O)Nc2ccccc2)C(c2ccc(C)cc2)n2nc(SCc3ccccc3C)nc2N1` (centres undefined), the Potency is reported as “inactive”. With `COc1ccc(C2Nc3ccc(NC(=O)COC(C)=O)cc3C(=O)N2Cc2ccccc2)cc1COc1ccc(NC(C)=O)cc1` (centres undefined) the Potency was 79.4 µM (active). For `CN(C)c1nc(Nc2ccc(Cl)c(Cl)c2)nc(N(C)C)n1`, the Potency was 14.1 µM (active). With `Cc1ccc(SCC(=O)Nc2ccc3oc(-c4ccccc4C)nc3c2)cc1` the Potency was “inactive”. `O=C1CSC2(C(=O)N(Cc3ccccc3)c3ccccc32)N1c1cccc(F)c1` (centres undefined) was tested, and the Potency was “inactive”. With `COc1ccc(CCNCc2c(C(=O)O)c(C)n(Cc3cccc(C)c3)c2C)cc1OC` the Potency was “inactive”. For `CCC(=O)Nc1ccc(C)cc1-c1nc2ccccc2n(Cc2ccccc2)c1=O`, the Potency was “inactive”. For `CCOC(=O)c1cnc2c(C)cc(C)cc2c1Nc1ccc(N2CCOCC2)cc1`, the Potency was 35.5 µM (active). For `Cc1cc(C(=O)OCC(=O)Nc2nnc(C(C)C)s2)c2ccccc2n1`, the Potency was “inactive”. For `CCn1c(-c2ccoc2C)n[nH]c1=S`, the Potency was 10 µM (active). `CN(CCOc1ccc(CC2SC(=O)NC2=O)cc1)c1ccccn1` (centres undefined) was tested, and the Potency was “inactive”. With `Cc1ccc(S(=O)(=O)/N=S(\C)C(C)C)cc1` (centres undefined) the Potency was 50.1 µM (active). In the case of `O=c1c(=O)n(Cc2c(F)cccc2Cl)ccn1Cc1ccccc1`, the Potency is reported as “inactive”. In the case of `O=C(COC(=O)c1ccccc1)c1ccc2c(c1)OCCO2`, the Potency is reported as “inactive”. In the case of `COc1ccc(Cl)cc1-n1c(CCC(=O)O)ccc1-c1ccc(C)cc1`, the Potency is reported as “inactive”. For `Cc1cc(Cl)ccc1OCC(=O)N(Cc1ccc(N(C)C)cc1)C1CCS(=O)(=O)C1` (centres undefined), the Potency was 50.1 µM (active). `Cn1c(=O)oc2cc(S(=O)(=O)CCC(=O)NCCc3ccc(Cl)cc3)ccc21` was tested, and the Potency was “inactive”. With `Cc1cc(NC(=O)CC(C)C)cc(-c2nc3ncccc3o2)c1O` the Potency was “inactive”. `CC/S(CC1CC1(Cl)Cl)=N\S(=O)(=O)c1ccc(C)cc1` (centres undefined) was tested, and the Potency was “inactive”. For `Cc1ccc2c(c1)c1c(c(=O)n(-c3ccccc3)c(=O)n1CC(=O)c1ccc(Cl)cc1)n2C`, the Potency was “inactive”. For `CCN(C(=O)Cn1c(=O)nc(-c2ccccc2)c2cc(Cl)ccc21)c1cccc(C)c1`, the Potency was “inactive”. For `O=C(CC(c1cccs1)N1Cc2ccccc2C1=O)Nc1ccc(F)c(F)c1` (centres undefined), the Potency was “inactive”. For `O=C(Cn1cc(SCc2ccccc2)c2ccccc21)N1CCCCC1`, the Potency was “inactive”. With `S=C(NCCC1=CCCCC1)Nc1ccccc1` the Potency was “inactive”. `COc1ccc(C2C3=C(CCCC3=O)N(CC(=O)O)C3=C2C(=O)CCC3)cc1` was tested, and the Potency was “inactive”. For `O=C(Nc1cccc(Cl)c1)c1csnn1`, the Potency was “inactive”. In the case of `Cc1cc(C(=O)N/N=C/c2cc([N+](=O)[O-])cc(C)c2O)n[nH]1`, the Potency is reported as 44.7 µM (active). `Cc1oc2ncnc(N3CCCCC3)c2c1C(=O)N1CCN(c2cccc(Cl)c2)CC1` was tested, and the Potency was “inactive”. For `COc1cccc(-c2nn(-c3ccccc3)cc2/C=C(\C#N)C(=O)NCCCn2ccnc2)c1`, the Potency was 44.7 µM (active). `Cc1ccccc1NC(=O)c1cc(S(=O)(=O)Nc2cccc(C(=O)O)c2)ccc1Cl` was tested, and the Potency was “inactive”. For `COc1ccc(OC)c(NC(=O)CCN2CCC(C)CC2)c1`, the Potency was “inactive”. `COc1ccc(-c2cc(NCc3ccc(F)cc3)n3cnnc3n2)cc1` was tested, and the Potency was “inactive”. `Cc1ccccc1OCC(=O)N(Cc1cccc(F)c1)C1CCS(=O)(=O)C1` (centres undefined) was tested, and the Potency was “inactive”. For `O=C(Cc1ccc(Cl)cc1)NC1CCS(=O)(=O)C1` (centres undefined), the Potency was “inactive”. For `C=CCn1c(SCC(=O)NC)nnc1C12CC3CC(CC(C3)C1)C2`, the Potency was “inactive”. With `COc1ccc(CCNC(=O)CCCn2c(=O)c3ccccc3n(Cc3ccc(F)cc3Cl)c2=O)cc1OC` the Potency was “inactive”. For `S=c1[nH]nc(-c2cc(-c3ccccc3)n[nH]2)n1/N=C/c1c2ccccc2cc2ccccc12`, the Potency was 39.8 µM (active). In the case of `O=C(Nc1ccc2nc(SCC(=O)N3CCCc4ccccc43)sc2c1)c1ccc(Cl)cc1`, the Potency is reported as “inactive”. For `COc1ccc(-c2ccc(OC)c(C3C4C=CCC(C)C4C(=O)N3Cc3ccccc3)c2)cc1C` (centres undefined), the Potency was “inactive”. In the case of `CCOc1ccc(CN2CCN(CCCc3ccccc3)C(CCO)C2)cc1` (centres undefined), the Potency is reported as “inactive”. `COc1ccc(Cl)cc1NC(=O)Cn1c(=O)c2ccccc2n2nncc12` was tested, and the Potency was “inactive”. `COC(=O)c1ccc(N2CCOCC2)c(NC(=O)c2ccc3c(c2)OCCO3)c1` was tested, and the Potency was “inactive”. With `Cc1cc(C)n2ncc(C(=O)Nc3cccc(C#N)c3)c2n1` the Potency was “inactive”. In the case of `Cc1ccc(CNC(=O)CCc2c(C)nc3c(c(C)nn3-c3ccccc3)c2C)cc1`, the Potency is reported as “inactive”. With `COc1ccc(-c2cc(C(F)(F)F)n3nc(-c4ccccc4)cc3n2)cc1OC` the Potency was “inactive”. `COc1ccc(Cn2c(C(=O)O)c(CNCc3cccc(OC)c3)c3ccc(C)cc32)cc1` was tested, and the Potency was “inactive”. In the case of `COc1ccccc1CNC(=O)c1ccc(-n2c(C)cc3c2CCCC3)cc1`, the Potency is reported as “inactive”. In the case of `C(=N/N1CCN(c2ccccc2)CC1)/c1cccs1`, the Potency is reported as “inactive”. In the case of `Cn1c(=O)c2c(ncn2CC(=O)Nc2cccc(C(F)(F)F)c2)n(C)c1=O`, the Potency is reported as “inactive”.
